{
  "source": "PubChem BioAssay (NCATS)",
  "note": "Results filed as inconclusive are left out. Entries that show only a call come without a potency. Unmarked numbers belong to inactive results. The source made the active and inactive calls. Calls come from the whole dose curve; as a rule, active = well fitted cell-killing curve with a large enough effect; inconclusive = small, poorly fitted or top-dose-only effect, or effect the other way; inactive = flat fitted curve, though single readings scatter.",
  "data": [
    {"test_system": "Es-2", "experiment": "Primary qHTS to identify gynecologic anti-cancer compounds using libraries of approved drugs and bioactive compounds (AID 1345084); note: nearly all actives have a fitted effect of over 55% in size", "details": "Gynecologic cancer cell panel viability, ATPlite luminescence, 48 h; series mostly up to 57.5 µM", "outline": "(§1)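 Five-point cytotoxicity, 48 h drug exposure at 37 C, 5% CO2, on cells seeded 16 h beforehand. ATP content read by ATPlite luminescence.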", "values": [
      {"smiles": "O=C(O)c1cccc(C(=O)CCC2OC(n3cnc4c(=O)[nH]cnc43)C(O)C2O)c1", "note": "(stereo not given)", "Potency": "inactive"},
      {"smiles": "CC1(CO)CCCC2(C)C1C(OC(=O)c1ccccc1)CC1C(=O)OCC12O", "note": "(stereo not given)", "Potency": "inactive"},
      {"smiles": "CC1C2=CC(=O)OC2(O)CC2C1C(O)CC1C(C)(CO)CCCC21C", "note": "(stereo not given)", "Potency": "inactive"},
      {"smiles": "COc1cc2c(cc1OC)N1C(=O)C[C@@]34C=CC[N@+]5([O-])CC[C@H]2[C@H](CC3)[C@@]145", "Potency": "inactive"},
      {"smiles": "CCCN1CCC[C@@H](c2cccc(S(C)(=O)=O)c2)C1", "Potency": "inactive"},
      {"smiles": "CC1CCC2(C(=O)OC3OC(CO)C(O)C(O)C3O)CCC3(C)C(=CCC4C5(C)CCC(O)C(C)(CO)C5CCC43C)C2C1(C)O", "note": "(stereo not given)", "Potency": "inactive"},
      {"smiles": "COc1ccc(Oc2c(Cl)cnn(C3c4ccccc4-c4ccccc43)c2=O)cc1", "Potency": "inactive"}
    ]},
    {"test_system": "HeLa", "experiment": "Primary qHTS to identify gynecologic anti-cancer compounds using libraries of approved drugs and bioactive compounds (AID 1345084); note: nearly all actives have a fitted effect of over 55% in size", "details": "Gynecologic cancer cell panel viability, ATPlite luminescence, 48 h; series mostly up to 57.5 µM", "outline": "as §1", "values": [
      {"smiles": "CC1(C)CC[C@]2(C(=O)O[C@@H]3O[C@H](CO)[C@@H](O)[C@H](O)[C@H]3O)CC[C@]3(C)C(=CCC4[C@@]5(C)CC[C@H](OC6OC(C(=O)O)C(OC7OC(CO)C(O)C(O)C7O)C(O)C6O)C(C)(C)C5CC[C@]43C)C2C1", "note": "(stereo not given in full)", "activity change, negative = cytotoxicity": "2.77% [at 11.6 µM]"},
      {"smiles": "COc1cccc(CN(C(=O)CC(C)(C)C)C2CC(C(=O)N3CCNCC3)N(Cc3ccc4c(c3)OCO4)C2)c1", "note": "(stereo not given)", "Potency": "inactive"},
      {"smiles": "C/C=C(/C)C(=O)OC1CC(C)(C)CC2C3=CCC4C5(C)CCC(OC6OC(C)C(OC7OC(C(=O)O)C(O)C(OC8OC(CO)C(O)C(O)C8OC8OC(CO)C(O)C(O)C8O)C7O)C(O)C6O)C(C)(C)C5CCC4(C)C3(C)C(OC(=O)/C=C/C=C/C=C/CCC)C(OC(C)=O)C12CO", "note": "(stereo not given)", "activity change, negative = cytotoxicity": "0% [at 6.55 µM]"}
    ]}
  ]
}
